This is a sample that favours compounds with a hit; in the whole collection about 16% have one here.
uPA generation – qHTS for Inhibitors of Cell Surface uPA Generation; cell surface uPA generation assay, qHTS; Potency, µM (series often up to 38.3 µM), for inactives: at the highest dose activity change, negative = inhibition, most hits filed as inhibitors; 330,000 tested, 0.31% active; active means well fitted inhibition curve with a large enough effect; inconclusive means small, poorly fitted or top-dose-only effect; inactive means no such curve, though single readings can be large or run the other way; tested in mouse RAW 264.7 cells; further: potency means the concentration at half of the fitted maximal effect; on the % scale 0 is the no-effect control and ±100 the full control effect; nearly all actives have a fitted effect of over 55% in size
DT40 TDP1 no CPT – qHTS for Inhibitors of human tyrosyl-DNA phosphodiesterase 1 (TDP1): qHTS in cells in absence of CPT; DT40 Tdp1-/- hTDP1 cells, no CPT, ATP luminescence, 48 h; Potency, µM (doses to about 46.2 µM), inactives show at the top dose activity change, negative = growth inhibition, usual class: inhibitors; 420,000 tested, 15% active; AID 686978, 2013; further: potency means the concentration at half of the fitted maximal effect; on the % scale 0 is the no-effect control and ±100 the full control effect; nearly all actives have a fitted effect of over 55% in size
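No-CPT arm: Tdp1-/-;hTDP1 DT40 cells (400/well) plus compounds, incubated ≥48 hr at 37 °C. Readout CellTiter-Glo luminescence.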
TDP1 block – qHTS Assay for Inhibitors of Tyrosyl-DNA Phosphodiesterase (TDP1) | 350,000 tested, 0.28% active | Tyrosyl-DNA phosphodiesterase 1 (Homo sapiens), Q9NUW8 | Potency, µM (top dose mostly 130 µM), inactives show at the highest dose activity change, negative = inhibition, actives largely listed as inhibitors | recombinant TDP1, AlphaScreen DNA substrate cleavage; further: potency means the concentration at half of the fitted maximal effect; on the % scale 0 is the no-effect control and ±100 the full control effect; nearly all actives have a fitted effect of over 40% in size
Target sequence (Q9NUW8 whole entry, looked up): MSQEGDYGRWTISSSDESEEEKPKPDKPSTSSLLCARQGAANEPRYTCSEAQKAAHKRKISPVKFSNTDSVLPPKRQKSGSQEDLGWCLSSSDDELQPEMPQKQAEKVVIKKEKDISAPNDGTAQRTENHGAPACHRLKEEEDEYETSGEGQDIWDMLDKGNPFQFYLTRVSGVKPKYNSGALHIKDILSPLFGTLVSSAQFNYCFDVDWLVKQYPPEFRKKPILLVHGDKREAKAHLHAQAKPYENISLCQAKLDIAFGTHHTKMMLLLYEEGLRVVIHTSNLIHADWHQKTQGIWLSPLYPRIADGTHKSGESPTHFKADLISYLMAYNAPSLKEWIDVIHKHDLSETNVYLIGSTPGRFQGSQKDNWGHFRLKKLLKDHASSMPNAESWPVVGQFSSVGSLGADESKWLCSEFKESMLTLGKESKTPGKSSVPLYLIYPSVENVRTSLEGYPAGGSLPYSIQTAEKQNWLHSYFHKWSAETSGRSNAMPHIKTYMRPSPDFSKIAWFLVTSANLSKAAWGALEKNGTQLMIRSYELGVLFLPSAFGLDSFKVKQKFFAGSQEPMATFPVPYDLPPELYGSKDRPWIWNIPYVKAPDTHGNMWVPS
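Steps: enzyme plus compound, 15 min RT; add biotin/phosphotyrosine-FITC oligonucleotide (15 nM final), react 5 min; add donor/acceptor beads (10 ug/ml final), 10 min; read AlphaScreen. Tdp1 at 1 nM final.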
DT40 TDP1 CPT – qHTS for Inhibitors of human tyrosyl-DNA phosphodiesterase 1 (TDP1): qHTS in cells in presence of CPT. chicken DT40 Tdp1-/-;hTDP1 cells + 20 nM CPT, ATP luminescence, 48 h. Potency, µM (doses to about 46.2 µM), for the others: at the top dose activity change, negative = growth inhibition, actives largely listed as inhibitors. 420,000 tested, 12% active. AID 686979, 2013; further: potency means the concentration at half of the fitted maximal effect; on the % scale 0 is the no-effect control and ±100 the full control effect; nearly all actives have a fitted effect of over 55% in size
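Cell growth measured by CellTiter-Glo luminescence after a minimum 48 h, 37 C compound exposure with 20 nM CPT in Tdp1-knockout DT40 cells stably expressing hTDP1, seeded 400/well; qHTS titration format.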
miR-21 act – qHTS Assay for Modulators of miRNAs and/orActivators of miR-21. 340,000 tested, under 10 active. Potency, µM (highest dose often 38.3 µM), for inactives: top-dose activity change, positive = activation, actives largely listed as activators. HeLa miR-21 FLuc reporter, luciferase, 48 h;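 further: % of control where 0% means no effect; miR-21 action dims this reporter so a rising signal means less miR-21 action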
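Compounds were titrated across several concentrations (up to approximately 40 uM) and incubated 48 hours with HeLa miR-21-FLuc reporter cells (miR-21 target sequence downstream of FLuc, endogenous miR-21). Readout was firefly luciferase luminescence after lytic detection reagent.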
* = called active by the depositor; ? = inconclusive; . = not tested or not shown; [ ] = another dose, or the depositor's remark. Unless noted, the call rests on the fitted dose curve; in most records, active means well fitted curve in the direction sought with a large enough effect; inconclusive means small, poorly fitted or top-dose-only effect, or another doubt; inactive means no such curve, though single readings can be large; an effect the other way counts as inactive or inconclusive.

SMILES	uPA generation	DT40 TDP1 no CPT	TDP1 block	DT40 TDP1 CPT	miR-21 act
O=C(COC(=O)c1cc(=O)c2ccccc2o1)NC1CCCCC1	2%	-11%	5%	-1%	0%
COC(=O)c1ccccc1OC(=O)c1cc2ccccc2oc1=O	0%	10%	.	32%	-11%
Cc1cc2nc(-c3ccccc3)c(Cc3cccc(Cl)c3)n2c(C)c1Br	.	26µM*	.	?	.
COC(=O)c1cc(=O)n(Cc2cccs2)c(=NCc2cccs2)s1	-1%	-13%	6%	-26%	-2%
CC1(C)C(=O)OC(c2cccn2-c2cccc([N+](=O)[O-])c2)C2(CCCCC2)C1=O (stereo not given)	.	.	4%	.	0%
CCOC(=O)c1ccc2nc(C(F)(F)F)[nH]c(=O)c2c1	-5%	7.3µM*	5%	16µM*	-2%
Cc1ccccc1NC(=O)CN1C(=O)C2(SCC(=O)N2c2ccc(F)cc2)c2ccccc21 (stereo not given)	.	-19%	3%	-17%	4%
COc1ccc(S(=O)(=O)Nc2ccc(C)cc2)cc1N(C)S(=O)(=O)c1ccc(Cl)cc1	-21%	18µM*	-1%	23µM*	?
COc1ccc(-c2c(C)c3cc(OC(=O)N4CCOCC4)ccc3oc2=O)cc1OC	.	-6%	-3%	-4%	0%
CCc1ccc(NC(=S)NC2CCN(Cc3ccccc3)CC2)cc1	-2%	12µM*	4%	7.3µM*	29%
COc1ccc(-c2ccnc3c(-c4ccc(F)cc4)c(C)nn23)cc1OC	.	?	3%	-8%	-6%
Cc1ccccc1C(=O)Nc1nnc(-c2ccco2)s1	-7%	?	-2%	-28%	-43%
CCN(CC)c1ccc(C2C(C(=O)Nc3ccccc3C)=C(C)Nc3ncnn32)cc1 (stereo not given)	.	-24%	9%	0%	-1%
CCn1c(NCc2ccccc2NS(=O)(=O)c2ccc(C)cc2)nc2ccccc21	-10%	18µM*	0%	16µM*	20%
CC(C)(C)c1cc(C(=O)NN)n(Cc2ccc(F)cc2)n1	1%	-18%	3%	-20%	0%
Cc1ccc(-n2c(SCC(=O)N3CCCc4ccccc43)nnc2-c2cccnc2)c(C)c1	1%	23µM*	7%	?	2%
CCOC(=O)c1c(C)nc2sc(C(=O)Nc3ccc(C(C)=O)cc3)c(N)c2c1-c1ccc(OC)cc1	-12%	?	-3%	?	16%
C[C@H](NCCC(c1ccccc1)c1ccccc1)c1ccccc1	.	.	9%[21 µM]	.	.
O=c1c2ccccc2[nH]c(=S)n1CCCN1CCN(c2ccccc2F)CC1	?	?	.	2.9µM*	-8%
O=c1[nH]c(COc2ccc(Br)cc2Cl)nc2ccccc12	-8%	?	6%	21µM*	-65%
Cc1ccc(C(=O)c2c3ccc(C(F)(F)F)cc3[n+]([O-])n2CCCN)cc1	-14%	23µM*	-1%	23µM*	.
Cc1onc(-c2ccccc2)c1C(=O)Nc1ccccc1N1CCOCC1	-1%	?	-5%	?	-3%
c1ccc2oc(-c3[nH]ncc3CN3CCC(N4CCSCC4)CC3)cc2c1	2%	-6%	-2%	-34%	-3%
COc1ccc(C2c3c(-c4c(C)cc(C)cc4O)n[nH]c3C(=O)N2Cc2ccco2)cc1 (stereo not given)	.	16µM*	9%	15µM*	?
CN(C)c1ccc(C=c2c3ccccc3n3c2c2ccccc2[n+]3C)cc1	-10%	1.5µM*	.	1.2µM*	.
SMILES	uPA generation	DT40 TDP1 no CPT	TDP1 block	DT40 TDP1 CPT	miR-21 act
Fc1ccccc1SCc1nnc(-c2ccccc2Br)o1	-4%	26µM*	.	5.8µM*	-59%
CC(=O)N(Cc1ccc(F)cc1)Cc1nc2ccccc2c(=O)[nH]1	1%	?	0%	?	1%
CCCC(=O)NC(NC(=S)Nc1c(C)n(C)n(-c2ccccc2)c1=O)C(Cl)(Cl)Cl (stereo not given)	1%	29µM*	3%	?	0%
Cc1nc(-c2ccc(S(=O)(=O)NCc3ccccc3Cl)cc2)co1	.	?	-9%	?	-2%
Cc1onc(-c2c(F)cccc2Cl)c1C(=O)N1CCCc2ccccc21	-14%	18µM*	4%	?	20%
COc1ccc(NC(=O)Cn2c(=O)c3cccn3c3ccccc32)cc1	.	-27%	9%	?	5%
O=C(O)c1cccc(S(=O)(=O)Nc2ccccc2N2CCOCC2)c1	17%	-2%	.	-9%	0%
CCOC(=O)c1c(C)[nH]c(C)c1C(=O)COC(=O)/C=C/c1ccc(OC)cc1	2.5µM*	8.2µM*	4%	7.3µM*	.
Cc1cc(-n2c(C)cc(C(=O)CSc3ccccn3)c2C)no1	-4%	?	4%	?	.
O=C(/C=C/c1ccc(Cl)cc1Cl)Nc1ccc(CN2CCOCC2)cc1	?	?	3%	?	1%
COc1ccc(CNc2ccnc(-c3ccccc3OC)n2)c(OC)c1	.	23µM*	.	13µM*	.
CCOC(=O)c1c(C)n(-c2ccccc2)c2ccc(OC(=O)c3cccc(OC)c3OC)cc12	.	-26%	-7%[12.3 µM]	-18%	-18%
CC(=O)Oc1c(Br)cc(N(C(C)=O)S(=O)(=O)c2ccccc2)c2ccccc12	?	6.5µM*	.	?	27%
COc1ccc(Cn2c(=O)[nH]c3cc(C(=O)N4CCN(c5ccccn5)CC4)ccc3c2=O)cc1	0%	23µM*	4%	15µM*	-1%
Cc1ccc(C(=O)NCC(=O)Nc2ccncc2)s1	12%	-3%	3%	-10%	4%
Cc1cc(Nc2cccc(Cl)c2)nc(NCc2ccccc2)n1	?	3.7µM*	9%	5.8µM*	?
Cc1cccc(S(=O)(=O)Nc2ccc(-n3c(C)nc4ccccc4c3=O)cc2)c1	-4%	23µM*	2%	?	.
CCOC(=O)CSc1nc2cc(C)ccc2cc1C#N	-3%	10µM*	-6%	13µM*	-51%
CCN(CC)CCC(c1cc(OC)c(OC)c(OC)c1)c1c(OC)cc(OC)c2c(C)cc(=O)oc12 (stereo not given)	6%	23µM*	4%	9.2µM*	12%
